PubChem BioAssay AID1963576 (National Center for Advancing Translational Sciences (NCATS), 2024)
About 60 (0.1%) of roughly 46,000 compounds were called active. Roughly 3% stayed inconclusive and do not appear here. Calls follow the shape of the dose curve; as a rule, active = well fitted inhibition curve with a large enough effect; inconclusive = small, poorly fitted or top-dose-only effect; inactive = no such curve, though single readings can be large or run the other way. For the sample, actives were picked, then their nearest neighbours and some compounds at random.

assay: Primary qHTS assay for Inhibitors of ovarian cancer metastasis using an organotypic tumor microenvironment (TME) model.; also: nearly all actives have a fitted effect of over 65% in size;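 as to Potency: count of GFP cancer cells still attached after washing and fixation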; conditions: SKOV3ip1-GFP adhesion/invasion on 3D omental model, fluorescence; series mostly up to 45.8 µM; activity change, negative = inhibition: at the top concentration
Description: PI: Ernst Lengyel MD., Ph.D. Department of Obstetrics and Gynecology, Section of Gynecologic Oncology University of Chicago Medicine, Chicago, Illinois. The tumor microenvironment (TME) is a key determinant of metastatic efficiency. We performed a quantitative high-throughput screen (qHTS) of diverse medicinal chemistry tractable scaffolds (44,420 compounds) and pharmacologically active small molecules (386 compounds) using a layered organotypic, robust assay representing the ovarian cancer metastatic TME. This 3D model contains primary human mesothelial cells, fibroblasts, and extracellular matrix, to which fluorescently labeled ovarian cancer cells are added. Initially, 100 compounds inhibiting ovarian cancer adhesion/invasion to the 3D model in a dose-dependent manner were identified. Of those, eight compounds were confirmed active in five high-grade serous ovarian cancer cell lines and were further validated in secondary in vitro and in vivo biological assays. […] Specifically, NCGC00117362 and PP-121 inhibited ovarian cancer adhesion, invasion, and proliferation, whereas milciclib inhibited ovarian cancer invasion and proliferation. […] To evaluate the clinical potential of NCGC00117362, structure - activity relationship studies were performed. […] The three compounds identified have promise as therapeutics for prevention and treatment of ovarian cancer metastasis.
PROTOCOL TABLE (as described by Inglese J, Shamu CE and Guy RK. 2007) SEQUENCE No. (e.g., 1, 2, 3, etc.); […] (e.g., Cells, Incubation, Reagent, etc.); VALUE; DESCRIPTION. 1; Cells; 4 uL; primary human omental fibroblast, black, clear bottom, low base, 1536-well Aurora assay plate. 2; Incubation; 48 hr; 37C. 3; Cells; 3 uL; 1,200 SKOV3ip1-GFP cells. 4; Compounds; 23nL; acoustic dispenser. 5; Incubation; 2 hr; room temperature. 6; Incubation; 16 hr; 37C. 7; Wash; 5 uL; 1x PBS. 8; Fixing; 5 uL; 4% paraformaldehyde (PFA). 9; Incubation; 15 min; room temperature 10; Wash, 5 uL; 1x PBS. 11; Detection; Fluorescence, excitation filter 488 nm, emission filter 509 nm. NOTES (numbers refer to Sequence numbers above) 1. For the 1,536-well format, 40 primary human omental fibroblasts and 400 mesothelial cells were seeded with 0.02 µg fibronectin and 0.02 µg collagen type I in 4 µL of growth media (2.3 mm2; Supplementary Fig. S1A). 2. Assay plates were incubated for 48 hours at 37 C. 3. After incubation, 1,200 SKOV3ip1-GFP were seeded in 3 µL of serum-free media (growth media minus FBS) on top of primary human omental cells. 4. Compounds or controls were added to each well immediately after the addition of the cancer cells. Compounds were screened in four doses (0.36-46 µmol/L), and the plates contained the positive control (Tomatine) in eight doses (0.035-75 µmol/L) and DMSO (equal volume controls) 5 - 6. The plates were incubated at room temperature for 2 hours and then at 37 degrees C for 16 hours. 7 - 10. Following incubation, the media were aspirated and each well washed with PBS (5 µL) and then fixed with 4% paraformaldehyde (PFA; 5 µL). After 15 minutes, the PFA solution was aspirated, PBS (5 µL) was added. 11. The number of GFP-labeled cells analyzed using a fluorescent cytometer TTP LabTech Acumen eX3 using 488 nm excitation filter and 509 nm emission filter. Data was normalized to the DMSO treated for negative and Tomatine treated wells for positive control. REFERENCES: Inglese J, Shamu CE and Guy RK, Reporting data from high throughput screening of small molecule libraries, Nature Chemical Biology, 2007, 3(8): 438-441. doi.org/10.1038/nchembio0807-438. Yasgar A, Shinn P, Jadhav A, Auld DS, Michael S, Zheng W, Austin CP, Inglese J and Simeonov A, Compound Management for Quantitative High-Throughput Screening. J. Assoc. Lab. Auto., 2008, 13: 79-89. doi: 10.1016/j.jala.2007.12.004.
Potency is read from the fitted curve at half-maximal effect.

Activity change, negative = inhibition, inactive:
COc1ccc(-c2cc(C(=O)Nc3sc4c(c3C(N)=O)CCCC4)no2)cc1 33.1%
Cc1cc2nc(NC(=O)c3ccc(S(=O)(=O)N4CCOCC4)cc3)sc2cc1C -13.4%
COc1ccc(-c2[nH]c3c(c2-c2c(-n4cccc4)n(C)c(=O)n(C)c2=O)c(=O)n(C)c(=O)n3C)cc1 6.37%
COc1ccc(-c2nc(CN3CCC(C(=O)NCCN(CC(C)C)CC(C)C)CC3)c(C)o2)cc1OC 3.13%
CC(C)(C)C1CCc2c(sc(NC(=O)c3ccccc3F)c2C(=O)N2CCCCC2)C1 (configuration not stated) 6.61%
COc1cccc(C(=O)NC(=O)Nc2ccc(-c3cc(C(F)(F)F)nn3-c3ccccc3)cc2)c1 -6.28%
CCOc1ccccc1NC(=O)Cn1c(=O)n(-c2cccc(C)c2)c(=O)c2c1c1cc(OC)ccc1n2C 6.79%
CSc1oc(-c2cccs2)nc1S(=O)(=O)c1ccc(Br)cc1 -2.14%
COc1ccc(C2(C#N)CCC(C(=O)O)CC2)cc1OC1CCCC1 (configuration not stated) 9.33%
Cc1cc(O)c(C(c2ccccc2)N2CCN(c3ccccc3F)CC2)c(=O)n1Cc1ccco1 (configuration not stated) -0.378%
CCCN1CCN(CCCNC(=O)Cn2nc(CC)n3c(cc4occc43)c2=O)CC1 0.82%
Cc1ccc(CSc2oc(-c3cccs3)nc2S(=O)(=O)c2ccc(C)cc2)cc1 2.23%
Cc1cccc(CCNC(=O)c2ccc3c(c2)nc2n3CCC(C)C2)c1 (configuration not stated) -15%
COC(=O)c1ccc(OC)c(Cn2c(=O)n(Cc3ccccc3)c(=O)c3c2c2cc(OC)ccc2n3C)c1 0.627%
COc1cc(C=CC(=O)O)ccc1O 0.771%
Cc1cccc(S(=O)(=O)c2cn(Cc3ccccc3)c3cc(N4CCOCC4)c(F)cc3c2=O)c1 2.35%
Cc1ccc(Cl)cc1NC(=O)NC1COc2ccccc2C1 (configuration not stated) -3.78%
O=C(NCCC1=CCCCC1)c1ccc2c(c1)N(Cc1ccccc1F)C(=O)c1ccccc1S2(=O)=O -1.06%
COC(=O)c1cc(NC(=O)c2sc3ccccc3c2Cl)cc(C(=O)OC)c1 0.94%
COc1cc(Cl)cn2c(-c3cccc(NC4CNC4)n3)cnc12 6.77%
COc1ccc(NC(C)=O)cc1NC(=O)CN1CCN(c2ccc(F)cc2)CC1 3.17%
CCOC(=O)N1CCc2c(sc3c2C(=O)NC(c2ccccc2F)N3)C1 (configuration not stated) -21.5%
CCCS(=O)(=O)c1ncc(Cl)c(C(=O)Nc2scc(-c3ccccc3)c2C(=O)OCC)n1 3.76%
COc1ccc(Cn2ccc3nc(C)c(C(=O)Nc4ccc(C)c(F)c4)cc3c2=O)cc1 1.42%
Cc1ccc(NC(=O)Cn2cnc3nc4c(cc3c2=O)CCCC4)cc1Cl -18.1%
COc1cc(Cl)c(NC(=O)C(NS(=O)(=O)c2cccs2)C(C)C)c(OC)c1 (configuration not stated) 6.82%
CCC(=O)Nc1ccccc1-c1nc2ccccc2n(CC(=O)Nc2ccc(C)c(C)c2)c1=O 2.4%
CCN(Cc1ccccc1)C(=O)CCS(=O)(=O)c1ccc2c(c1)oc(=O)n2C 8.58%
Cc1ccc2cccc(NC(=O)c3cccc4ccccc34)c2n1 -4.99%
CCOC(=O)c1c(NC(=O)c2cc(CC)on2)sc(C(C)=O)c1C 8.82%
CCOC(=O)C1CCCN(S(=O)(=O)c2cc(-c3cc(C)no3)ccc2OC)C1 (configuration not stated) -0.925%
Cn1c(C(=O)Nc2cccc(C(F)(F)F)c2)cc2c(=O)n3ccccc3nc21 3.13%
Cc1cccc(NC(=O)CN(c2ccc(C(C)C)cc2)S(=O)(=O)c2c(C)nn(C)c2C)c1C -7.12%
COc1ccc(CCNC(=O)C(=O)NCC(c2ccco2)S(=O)(=O)c2cccs2)cc1OC (configuration not stated) 12%
CC=C(C(=CC)c1ccc(O)cc1)c1ccc(O)cc1 -8.67%
CCN1C(=O)c2ccccc2S(=O)c2ccc(C(=O)NCc3ccc(F)cc3)cc21 (configuration not stated) 4.34%
Cc1n[nH]c(C)c1S(=O)(=O)N1CCCC(C(=O)Nc2ccc(Br)cc2)C1 (configuration not stated) 6.06%
COc1ccc(C(=O)CSc2c(C(C)C)cnc3c2c(=O)n(C)c(=O)n3C)cc1 2.29%
COc1ccc(CCNC(=O)CCCCn2c(=O)c3ccccc3n(Cc3ccccc3C)c2=O)cc1OC 9.65%
O=C(CC1Oc2ccc(Cl)cc2NC1=O)NCc1ccccc1 (configuration not stated) -7.3%
Cn1ccc2cc(S(=O)(=O)N3CCCC(C(=O)NCc4ccccc4F)C3)ccc21 (configuration not stated) -6.3%
COc1ccccc1CNC(=O)c1ccc(-n2c(C)cc3c2CCCC3)cc1 2.22%
COc1ccccc1CNC(=O)C(=O)NCC(c1ccco1)S(=O)(=O)c1ccc(F)cc1 (configuration not stated) 1.95%
COc1ccc(NC(=O)C(=O)NCc2ccco2)cc1 -4.16%
CCCOc1ccc(NC(=O)CC2C(=O)N(c3ccccc3)C(=O)N2Cc2ccco2)cc1 (configuration not stated) 2.15%

outcome, inactive:
Cc1cccc(NC(=O)c2cc3c(C)nn(-c4ccccc4)c3s2)c1
CCOC(=O)C1CCN(c2ncnc3c2c(-c2ccccc2)cn3-c2cccc(C)c2)CC1
CCc1ccc(S(=O)(=O)c2nnn3c2nc(N2CCN(CC)CC2)c2sccc23)cc1
O=C(Cn1nc(Cc2cccnc2)c2ccccc2c1=O)N1CCN(c2ccccc2F)CC1
Cc1ccc(C)c(Cn2c(C)c(CNCc3ccc(F)cc3)c(C(=O)O)c2C)c1
Cc1ccc(OC(=O)CSc2nnc(-c3cccs3)o2)cc1
COc1ccc(CCNC(=O)c2cnc3sc(N4CCCCCC4)nn3c2=O)cc1OC
COc1ccc(CNC(=O)CSc2nc3ccccc3nc2Cc2ccccc2)cc1
Cc1ccc2nc(NC(=O)c3nc(SCc4ccccc4F)ncc3Cl)sc2c1
COCCCNC(=O)CN1C(=O)CSc2ccc(S(=O)(=O)N3CCOCC3)cc21
CC1=C(C(=O)OCc2ccc(C)cc2)C(c2ccccc2Cl)CC(=O)N1 (configuration not stated)

Potency, active:
CCN1CCN(c2cc(C)c3cc(NC(=O)c4cc(Cl)ccc4OC)ccc3n2)CC1 3.55 µM
